Tau fluor cs: Counterscreen qHTS for Inhibitors of Tau Fibril Formation, Fluorescence Polarization; AID 1463, 2008; tau K18 P301L Alexa594 fluorescence, heparin fibrillization; Potency, µM (series often up to 57.7 µM); hit rate 0.93% among 280,000; further: nearly all actives have a fitted effect of over 55% in size
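Human K18 P301L tau (15 uM unlabeled plus 0.24 uM Alexa 594-labeled, final) in 100 mM sodium acetate pH 7 was mixed with compound and 20 uM heparin and incubated 6 hr at 37 C.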
TRb-SRC2 inh: qHTS for Inhibitors of the Interaction of Thyroid Hormone Receptor and Steroid Receptor Coregulator 2 | Thyroid hormone receptor beta (Homo sapiens), P10828 | TRbeta-SRC2 peptide binding, fluorescence polarization; receptor liganded with 1 µM T3 | Potency, µM (highest dose often 106 µM), most hits filed as inhibitors | hit rate 0.065% among 280,000; further: nearly all actives have a fitted effect of over 50% in size
Target sequence (P10828 whole entry, looked up): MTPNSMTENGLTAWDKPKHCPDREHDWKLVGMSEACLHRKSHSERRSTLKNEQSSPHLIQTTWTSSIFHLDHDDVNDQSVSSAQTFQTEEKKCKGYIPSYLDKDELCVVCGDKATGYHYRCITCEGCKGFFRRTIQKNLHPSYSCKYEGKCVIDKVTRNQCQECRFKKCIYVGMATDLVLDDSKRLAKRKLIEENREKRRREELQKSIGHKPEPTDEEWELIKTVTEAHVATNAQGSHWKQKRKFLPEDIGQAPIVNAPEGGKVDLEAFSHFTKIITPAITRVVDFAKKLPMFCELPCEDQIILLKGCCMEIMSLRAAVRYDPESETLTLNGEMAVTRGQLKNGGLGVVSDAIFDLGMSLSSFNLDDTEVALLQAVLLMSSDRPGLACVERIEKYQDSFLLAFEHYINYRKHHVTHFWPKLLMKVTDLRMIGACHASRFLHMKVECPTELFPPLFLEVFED
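A fluorescence polarization screen tested compounds at multiple concentrations against complex formation between 0.6 uM TRb ligand-binding domain and 20 nM Texas Red SRC2 peptide, with 1 uM T3 present; readout after 5 hr.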
KDM4E inh: qHTS Assay for Inhibitors of Human Jumonji Domain Containing 2E (JMJD2E). Lysine-specific demethylase 4E (Homo sapiens), B2RXH2. JMJD2E catalytic domain, FDH-coupled NADH fluorescence (FDH is formaldehyde dehydrogenase). Potency, µM (highest dose often 57.1 µM), actives largely listed as inhibitors. hit rate 1.6% among 230,000; active means well fitted inhibition curve with a large enough effect, not every such curve was filed as active; inconclusive means small, poorly fitted or top-dose-only effect, or another doubt; inactive means no such curve, though single readings can be large or run the other way; further: nearly all actives have a fitted effect of over 50% in size
Tau FP inhib: qHTS for Inhibitors of Tau Fibril Formation, Fluorescence Polarization. Microtubule-associated protein tau (Homo sapiens), P10636. K18 P301L tau heparin fibrillization, Alexa594 FP, 6 h. Potency, µM (doses to about 57.7 µM), actives largely listed as inhibitors. hit rate 0.39% among 280,000. AID 1468, 2008; further: nearly all actives have a fitted effect of over 55% in size
Target sequence (P10636 561-689 P618L limits assumed): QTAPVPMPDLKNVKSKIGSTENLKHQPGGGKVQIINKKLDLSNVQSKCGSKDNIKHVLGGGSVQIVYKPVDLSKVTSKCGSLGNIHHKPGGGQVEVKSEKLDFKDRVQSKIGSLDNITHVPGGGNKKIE
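Compound effects on tau fibrillization are measured by Alexa 594 fluorescence polarization (ex 555, em 632 nm). K18 P301L tau is used at 15 uM with 0.24 uM labeled tracer, and 20 uM heparin induces aggregation over 6 hr at 37 C.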
Tau ThT inhib: qHTS for Inhibitors of Tau Fibril Formation, Thioflavin T Binding | Microtubule-associated protein tau (Homo sapiens), P10636 | recombinant tau K18 P301L (four-repeat tau fragment), heparin-induced fibrillization, ThT fluorescence | Potency, µM (highest dose often 57.4 µM), hits mostly inhibitors | hit rate 2.1% among 270,000; further: nearly all actives have a fitted effect of over 55% in size
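Aggregation was driven by heparin (20 uM final) acting on recombinant tau […] bearing P301L in 100 mM sodium acetate pH 7; fibrils were detected with Thioflavin T.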
TexasRed fluor: Total Fluorescence Counterscreen for Inhibitors of the Interaction of Thyroid Hormone Receptor and Steroid Receptor Coregulator 2 | Potency, µM (highest dose often 106 µM) | hit rate 0.29% among 280,000 | AID 1479, 2009 | TRb/SRC2 Texas Red total fluorescence interference; active means well fitted curve in either direction with a large enough effect; inconclusive means small, poorly fitted or top-dose-only effect
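Flags fluorescent or light-absorbing compounds by total fluorescence, S + 2P, at 555 nm excitation and 632 nm emission. Mixture: 20 nM Texas Red SRC2 peptide, 0.6 uM human TRb LBD, 1 uM T3, 5% DMSO; compound exposure 5 h at ambient temperature.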
Hits are given with their value; 0 = inactive; ? = inconclusive; - = no result shown; [ ] = remark or other dose. Only some compounds are listed: those with a hit (about 3.5% of all), similar ones and a draw of the others. Unless noted, the call rests on the fitted dose curve; in most records, active means well fitted curve in the direction sought with a large enough effect; inconclusive means small, poorly fitted or top-dose-only effect, or another doubt; inactive means no such curve, though single readings can be large; an effect the other way counts as inactive or inconclusive.

SMILES	Tau fluor cs	TRb-SRC2 inh	KDM4E inh	Tau FP inhib	Tau ThT inhib	TexasRed fluor
CCCOc1ccc(N2C(=O)CC(N3CC=C(c4ccccc4)CC3)C2=O)cc1 (configuration not stated)	0	0	0	?	31.6µM	0
CCc1ccc(N2C(=O)NC(=O)/C(=C\c3cccn3CCOc3ccc(C(C)C)cc3)C2=O)cc1	0	0	0	0	?	0
CCCCC(=O)N/N=C/c1c(O)n(CCc2ccc(OC)c(OC)c2)c(=O)[nH]c1=O	0	0	22.4µM	0	?	0
CCN1CCN(c2ccc([N+](=O)[O-])cc2C=C2C(=O)NC(=O)NC2=O)CC1	0	0	0	0	?	0
COc1cc(/C=C2/C(=O)N(c3ccccc3)N=C2C)ccc1OS(=O)(=O)c1ccccc1	?	0	0	0	14.1µM	0
COC[C@H]1OC(=O)c2coc3c2[C@@]1(C)C1=C(C3=O)[C@@H]2CCC(=O)[C@@]2(C)C[C@H]1OC(C)=O	?	35.5µM	-	25.1µM	14.1µM	44.7µM[fluorescent]
O=C1C(=O)c2ccccc2-c2ccccc21	0	?	?	?	3.16µM	0
O=C(Nc1ccccc1)c1ccccc1I	-	0	-	-	-	0
CCCCCCC(=O)N/N=C/c1c(O)n(CCCC)c(=S)[nH]c1=O	0	0	17.8µM	0	?	0
CC[N+](CC)(CCCNC1=CC(=O)C(NCCC[N+](CC)(CC)Cc2ccccc2)=CC1=O)Cc1ccccc1	0	0	0	0	0	0
O=C(O)c1ccc[nH]c1=S	0	0	17.8µM	?	?	0
CCOP(=S)(OCC)SCSC(C)(C)C	-	0	-	-	-	0
CCOP(=S)(S)OCC	-	0	-	-	-	0
Cc1ccc(N2C(=O)NC(=O)/C(=C/c3ccc(OC(=O)c4cccs4)cc3)C2=O)cc1	0	0	20µM	0	?	0
Cc1ccc(C=C2C(Cl)=C(Cl)C(Cl)=C2Cl)cc1	?	0	0	?	16µM	0
Nc1c(Cl)cc([N+](=O)[O-])cc1Cl	-	0	-	-	-	0
CSc1nnc([C@@H](N)Cc2c[nH]c3ccccc23)o1	0	0	4.47µM	0	0	0
Oc1ccc2c3c1O[C@H]1c4oc5ccccc5c4C[C@@]4(O)[C@@H](C2)N(CC2CC2)CC[C@]314	0	0	0	0	0	0
CCOP(=O)(OCC)C(NC(=O)c1ccccc1C)C(Cl)(Cl)Cl (configuration not stated)	0	0	0	0	0	3.2µM[quencher]
Cc1oc(-c2ccccc2)nc1CN1C(=O)CN=C(c2ccccc2)c2ccccc21	0	0	0	0	0	0
C=CCN1C(=O)NC(=O)/C(=C/C=C/c2ccccc2)C1=O	0	0	0	?	28µM	0
Fc1ccc(CNCCc2ccccc2)cc1	0	0	31.6µM	0	0	0
COc1ccc(N2C(=O)NC(=O)/C(=C/c3cccc(OC(=O)c4cccs4)c3)C2=O)cc1Cl	0	0	0	?	?	0
O=C1NC(=O)N(Cc2ccccc2)C(=O)/C1=C/c1cnc(-c2ccccc2)nc1	0	0	22µM	?	?	0
O=C1NC(=O)N(Cc2ccc(F)cc2)C(=O)/C1=C\c1ccoc1	0	0	0	0	0	0
SMILES	Tau fluor cs	TRb-SRC2 inh	KDM4E inh	Tau FP inhib	Tau ThT inhib	TexasRed fluor
CO/C1=C\C(C)=C\[C@@H](C)[C@@H](O)[C@H](C)C/C(C)=C/C=C/[C@H](OC)[C@H]([C@@H](C)[C@@H](O)[C@H](C)[C@H]2C[C@@H](O)[C@H](C)[C@@H](C(C)C)O2)OC1=O	0	0	-	0	0	0
CC(C)(C)OC(=O)N1CCC(c2c(C(=O)N3CCN(Cc4ccccc4)CC3)cnn2-c2ccc(Cl)cc2)CC1	0	0	-	0	0	?
CSc1ncc(/C=C2/C(=O)NC(=O)N(c3ccc(C(C)C)cc3)C2=O)cn1	0	0	?	?	25µM	0
CCN(CC)C(=O)C(C)Oc1cccc2ccccc12 (configuration not stated)	-	0	-	-	-	0
CCOC(=O)c1c(/N=C/c2c(O)n(-c3ccc(F)cc3)c(=S)[nH]c2=O)sc2c1CCCC2	0	0	0	0	0	0
C=C1C(=O)O[C@H]2[C@H]1[C@H](OC(=O)CC(=O)O[C@@H]1C[C@@H](C)[C@@H]3C=CC(=O)[C@@]3(C)[C@H]3OC(=O)C(=C)[C@H]13)C[C@@H](C)[C@H]1C=CC(=O)[C@]12C	0	0	0	11.2µM	15.8µM	0
O=C1OC(c2ccc(O)c(S(=O)(=O)O)c2)(c2ccc(O)c(S(=O)(=O)O)c2)c2c(Br)c(Br)c(Br)c(Br)c21	0	0	-	0	?	0
CCN1C(=O)/C(=C/c2ccc3c(c2)CCN3CCCCl)C(=O)NC1=S	0	0	?	?	17.8µM	0
Cc1ncc(CN2CC=C(c3ccccc3)CC2)c(N)n1	0	0	0	0	0	0
COc1cc(NC(=O)CN2C3CCC2CC(O)(c2cccnc2)C3)cc(OC)c1 (configuration not stated)	0	0	0	0	0	0
N#CC(C#N)=NNc1ccc(S(N)(=O)=O)cc1	0	0	0	0	10µM	0
COc1ccc(CCn2c(O)c(/C=N/NC(=O)c3ccncc3)c(=O)[nH]c2=O)cc1OC	0	0	10µM	0	?	0
CC(C)c1ccc(N2C(=O)NC(=O)/C(=C/c3cnc(-c4ccccc4)nc3)C2=O)cc1	0	0	8.9µM	?	16µM	0
C[C@]12CC[C@H](OS(=O)(=O)O)CC1=CCC1C2CC[C@]2(C)C(=O)CC[C@@H]12 (some centres not stated)	0	0	0	0	0	0
O=C(N/N=C/c1c(O)n(Cc2ccc(F)cc2)c(=O)[nH]c1=O)c1ccccc1	0	0	?	0	?	0
CCOC(=O)c1c(/N=C/c2c(O)n(-c3ccccc3F)c(=S)[nH]c2=O)sc2c1CCCC2	0	0	?	?	22.4µM	0
COc1ccc(CCn2c(NN=C3CCCCC3)nc3c2c(=O)[nH]c(=O)n3C)cc1	?	0	?	?	28µM	0
CCOC(=O)[C@]1(C#N)[C@@H]2C=CC(C(C)=O)=CN2[C@@H](C(N)=O)[C@@H]1c1ccsc1	0	0	0	?	32µM	0
O=c1cc(-c2ccc(O)c(O)c2)oc2c(C3O[C@H](CO)[C@@H](O)[C@H](O)[C@H]3O)c(O)cc(O)c12 (some centres not stated)	0	0	1µM	0	?	?
CCCCC/C=C\C/C=C\C/C=C\C/C=C\CCCC(=O)NC(C)C(=O)O (configuration not stated)	0	0	0	0	0	0
